Screening results as filed in PubChem BioAssay.
In the library only some 7.6% were active in any assay of this set; here they are far more common.
KCNH2 3.1 inh = qHTS for Inhibitors of KCHN2 3.1: Mutant qHTS; 340,000 compounds, 0.95% hits; U2OS KCNH2 3.1, thallium flux FluxOr; hits give low values; activity change, % (tested at about 1.8 µM);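 active = maximum activity change below -70%; inconclusive = maximum activity change from -70% to -50%; inactive = maximum activity change above -50%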;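 note: thallium influx rate constant from kinetic fluorescence after stimulation buffer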
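FluxOr-based Tl+ influx in U2OS cells transduced with KCNH2 3.1 virus; rate constants normalized to DMSO controls.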
KB-V1 cytotox = qHTS assay for MDR1-selective chemotherapeutics: Primary screen using the drug-selected MDR subline cells KB-V1; KB-V1 MDR cells viability, CellTiter-Glo, 72 h; Potency, µM (doses to about 46.1 µM), usual class: cytotoxic; 400,000 compounds, 3.4% hits; AID 1347076, 2019; note: nearly all actives have a fitted effect of over 60% in size
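Cytotoxicity toward P-gp-expressing KB-V1 cells was determined as loss of CellTiter-Glo luminescence after 72 h at 37 degrees C. Compounds were tested in quantitative HTS format across a concentration range, with curves fitted to normalized data.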
hERG WT inh = qHTS for Inhibitors of KCHN2 3.1: Wildtype qHTS; U2OS, BacMam KCNH2, thallium flux FluxOr; hits give low values; activity change, % at 1.84 µM; 340,000 compounds, 0.37% hits;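 active = maximum activity change below -70%; inconclusive = maximum activity change between -70% and -50%; inactive = maximum activity change above -50%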
Target sequence (Q12809 whole entry, looked up): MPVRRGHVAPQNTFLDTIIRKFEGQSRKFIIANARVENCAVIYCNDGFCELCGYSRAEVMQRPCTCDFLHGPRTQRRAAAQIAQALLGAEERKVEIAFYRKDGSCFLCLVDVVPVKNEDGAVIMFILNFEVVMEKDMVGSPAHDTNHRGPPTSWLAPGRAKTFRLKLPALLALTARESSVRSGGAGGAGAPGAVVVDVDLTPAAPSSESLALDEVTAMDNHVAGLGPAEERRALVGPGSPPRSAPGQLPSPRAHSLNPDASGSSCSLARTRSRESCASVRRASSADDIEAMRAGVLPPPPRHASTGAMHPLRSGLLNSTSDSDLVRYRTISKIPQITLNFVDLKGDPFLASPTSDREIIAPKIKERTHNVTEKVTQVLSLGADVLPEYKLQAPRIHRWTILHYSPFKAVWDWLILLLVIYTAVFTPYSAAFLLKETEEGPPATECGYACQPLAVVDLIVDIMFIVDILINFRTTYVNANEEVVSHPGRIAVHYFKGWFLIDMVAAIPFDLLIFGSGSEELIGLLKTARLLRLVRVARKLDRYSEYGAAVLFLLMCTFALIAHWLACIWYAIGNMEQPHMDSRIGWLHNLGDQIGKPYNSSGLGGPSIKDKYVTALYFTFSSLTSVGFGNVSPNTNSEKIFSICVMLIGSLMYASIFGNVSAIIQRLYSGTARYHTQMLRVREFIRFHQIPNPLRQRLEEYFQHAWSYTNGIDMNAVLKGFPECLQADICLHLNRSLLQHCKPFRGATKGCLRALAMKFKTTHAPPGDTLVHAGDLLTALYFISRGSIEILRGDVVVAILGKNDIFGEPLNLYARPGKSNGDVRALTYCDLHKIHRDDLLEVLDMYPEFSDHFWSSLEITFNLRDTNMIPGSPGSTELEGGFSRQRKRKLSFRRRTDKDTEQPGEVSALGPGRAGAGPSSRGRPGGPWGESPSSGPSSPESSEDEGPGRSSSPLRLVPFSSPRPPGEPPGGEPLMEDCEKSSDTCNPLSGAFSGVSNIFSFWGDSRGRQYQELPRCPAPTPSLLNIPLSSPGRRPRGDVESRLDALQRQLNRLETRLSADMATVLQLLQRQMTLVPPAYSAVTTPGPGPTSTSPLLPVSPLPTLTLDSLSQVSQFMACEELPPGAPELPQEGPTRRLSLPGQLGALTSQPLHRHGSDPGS
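U2OS cells were transduced with wild-type KCNH2 virus (2.03 x 10^8 / mL) for 4 h at room temperature, then cultured overnight at 37 C. Thallium flux was read with FluxOr dye. Rate constants were normalized to DMSO controls.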
SW480 rereplic = A quantitative high throughput screen for small molecules that induce DNA re-replication in SW480 colon adenocarcinoma cells; 340,000 compounds, 1.8% hits; SW480 DNA re-replication, Hoechst DNA content imaging, 48 h; AID 624297, 2012; Potency, µM (titrated, usually from 46.1 µM), usual class: activators; note: nearly all actives have a fitted effect of over 55% in size
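Image-based DNA-content assay: after two days of treatment, nuclei were labelled with the DNA dye Hoechst and imaged, and hits were compounds raising the count of nuclei showing high fluorescence intensity.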
MCF10A rerep = A quantitative high throughput screen for small molecules that induce DNA re-replication in MCF 10a normal breast cells; MCF 10A DNA re-replication, Hoechst nuclear intensity, 48 h; Potency, µM (series often up to 46.1 µM), usual class: activators; 350,000 compounds, 2.9% hits; note: nearly all actives have a fitted effect of over 50% in size
KB-3-1 tox = qHTS assay for MDR1-selective chemotherapeutics: Primary screen using the parental adenocarcinoma cell KB-3-1; KB-3-1 viability, CellTiter-Glo ATP luminescence, 72 h; Potency, µM (doses to about 46.1 µM), usual class: cytotoxic; 400,000 compounds, 1.4% hits; AID 1347075, 2019; note: nearly all actives have a fitted effect of over 60% in size
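KB-3-1 cells, DMEM (no phenol red) + 10% FBS; compound by pin transfer, 72 h, 37 °C. Readout: CellTiter-Glo luminescence after 10 min. Data normalized, curve-fitted.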
Numbers stand for hits; - = inactive; ? = inconclusive; . = no result given. Unless noted, calls come from the whole dose curve; as a rule, active = well fitted curve in the direction sought with a large enough effect; inconclusive = small, poorly fitted or top-dose-only effect, or another doubt; inactive = no such curve, though single readings can be large; an effect the other way counts as inactive or inconclusive.

SMILES	KCNH2 3.1 inh	KB-V1 cytotox	hERG WT inh	SW480 rereplic	MCF10A rerep	KB-3-1 tox
COc1ccccc1OCCNC(=O)CNC(=O)c1ccc(C(C)(C)C)cc1	-	-	-	?	-	-
COc1ccc(S(=O)(=O)Nc2ccc3oc4c(c3c2)C(=O)CC(C)(C)C4)cc1	.	18µM	.	.	.	?
Cc1ccc(C(CC(=O)N2CCNCC2)c2ccccc2)c(O)c1C (centres undefined)	-107	-	-	-	-	-
COc1ccc2[nH]c3c(c2c1)CCN1C(=O)C(CC(=O)NCCc2ccccn2)C[C@H](C(=O)N2CCCCC2)[C@@]31C (some centres undefined)	-	-	-	-	-	-
O=C(NCc1ccc(F)cc1)C1CCN(c2cnccn2)CC1	-	-	-	-	-	-
O=C(NC(Cc1c[nH]c2ccccc12)C(=O)Nc1ccc(F)c([N+](=O)[O-])c1)c1cccs1 (centres undefined)	-	6.51µM	-	?	?	?
Cn1c(=O)nc2n(Cc3ccccc3)c3cccc(Cl)c3cc-2c1=O	-	21µM	-	-	-	-
COc1cc(OC)c(OC)cc1CNC(=O)c1cc(S(=O)(=O)N(C)c2ccccc2OC)ccc1C	-	?	-	-	-	-
Cn1c(=O)c2c(nc(N3CCOCC3)n2Cc2ccccc2Cl)n(C)c1=O	.	-	.	.	.	-
Cc1cc(C)c2c(c1)cc(C)c1nnc(SCC(=O)N3CCCc4ccccc43)n12	-	?	-	-	-	-
CCn1c(/C=C/N(C)c2ccccc2)[n+](CC)c2ccc(Cl)cc21	-	-	-	-	-	5.2µM
CN(C)CCCOC(=O)c1ccccc1Cl	-	-	-	-	-	-
O=C(CN1CCN(Cc2ccccc2)CC1)Nc1ccc([N+](=O)[O-])cc1C(=O)Nc1ccccc1F	-103	?	-82	-	-	-
Cc1cc(N2CCN(C(c3ccccc3)c3ccccc3)CC2)n2ncnc2n1	-	?	-	-	?	-
CCCCCCN1C=CC=C/C1=C/C=C(C#N)C#N	-	-	-123	-	?	-
Cc1cc2c(cc1C)N(C(=O)CCl)CC(=O)N2	-	?	-	.	.	?
CCOC(=O)c1cnc2c(C)c(C)ccc2c1Nc1ccc(S(=O)(=O)Nc2ncccn2)cc1	-	-	-	-	-	-
COC(=O)c1ccc(NC(=O)CSC2=Nc3ccccc3C3CC=NN23)cc1 (centres undefined)	-	16µM	-	-	-	-
CCc1c(C)sc(NC(=O)c2cc(-c3ccc(OC)c(OC)c3)on2)c1C#N	-	-	-	-	5.2µM	-
Cc1nc2ccccc2n1CC(=O)NC1CCCCCC1	-	14.6µM	-	-	-	?
C=C1[C@@H](O)CN(Cc2ccc(OC)cc2)S1(=O)=O	.	-	.	.	.	?
CSCCC(NC(=O)c1ccccc1)C(=O)NCCc1ccc2c(c1)OCCO2 (centres undefined)	-	-	-	-	?	-
CCOCCCNC(=O)c1cc2c(=O)n(CC)c3ccccc3c2s1	-	-	-	?	23µM	?
NCC1CCN(c2nc3ccccc3c3c2CCCC3)CC1	-	15µM	-	?	?	23µM
COc1cccc(/C=N/NC(=O)c2cccc3ccccc23)c1OC	-	-	-	-	-	-
SMILES	KCNH2 3.1 inh	KB-V1 cytotox	hERG WT inh	SW480 rereplic	MCF10A rerep	KB-3-1 tox
CC1CCCC(C)N1C(=O)COC(=O)c1cccc(S(=O)(=O)N(C)c2ccccc2)c1 (centres undefined)	-	-	-	-	-	-
CN(CC(=O)Nc1c(Cl)cccc1Cl)C(=O)c1n[nH]c2ccccc12	-	-	-	-	-	-
CCCOc1ccc(C(=O)Nc2cc(-c3nc4ccccc4[nH]3)ccc2C)cc1	.	-	.	.	.	-
CCOC(=O)c1c(NC(=O)c2ccc(F)cc2)sc2c1CCC(CC)C2 (centres undefined)	.	-	.	.	.	?
COC(=O)C(Cc1ccccc1)NC(=O)CNC(=O)c1sc2ccccc2c1Cl (centres undefined)	-	-	-	-	-	-
Cn1c(=O)[nH]c(=O)c2c1nc(N1CCCCC1)n2CCSc1nc2ccccc2o1	-	-	-	-	-	-
Cc1cc(C)nc(NC(=NCCc2c[nH]c3ccccc23)NC(=O)Nc2ccc(Cl)cc2)n1	-	8.2µM	-	-	-	-
O=C(NNC1CC(=O)N(c2ccc(Br)cc2)C1=O)c1cccnc1 (centres undefined)	-	-	-	-	-	-
CC(C)(C)NS(=O)(=O)c1ccc(N2C(=O)c3ccccc3C2=O)cc1	-	-	-	-	-	-
O=C1N[C@@H](c2ccccc2)COC(=O)[C@H](Cc2ccc(F)cc2)CC/C=C/C[C@@H]1CC(=O)N(CCO)Cc1ccccc1	-	?	-	-	?	?
c1ccc2[nH]c(NCc3ccc4c(c3)OCO4)nc2c1	-	-	-126	-	-	-
O=C(CSc1n[nH]c(-c2ccccn2)n1)Nc1cccc(Cl)c1	-70	-	-	?	-	?
CC(=O)c1ccc(COC(=O)Cc2ccc([N+](=O)[O-])cc2)cc1	-	-	-	-	-	-
CCc1nn(C(C)C(=O)N2CCN(c3cccc(C(F)(F)F)c3)CC2)c(=O)c2cc3occc3n12 (centres undefined)	.	8.2µM	.	.	.	13µM
O=S(=O)(c1ccc(F)cc1)N1CCN(CC(O)COCc2ccccc2)CC1 (centres undefined)	-	21µM	-	-	-	-
N#Cc1nc(-c2ccccc2F)oc1NCCN1CCOCC1	-	-	-	-	-	-
COC(=O)c1cccc(NS(=O)(=O)c2ccc(OC)cc2)c1C	-	9.2µM	-	?	5.8µM	8.2µM
CCN1C(=O)c2cccc3c(S(=O)(=O)N4CCC(C)CC4)ccc1c23	-	2.1µM	-	?	10µM	?
Cc1ccccc1Nc1nc(N)nc(-c2oc3ccccc3c2C)n1	-	?	-	-	-	-
O=C(NCCC1CCCCN1S(=O)(=O)c1cccs1)C(=O)NCc1ccccc1 (centres undefined)	-	15µM	-	?	?	?
COc1cccc2c1C(=O)c1c(O)c3c(c(O)c1C2=O)CC(O)(C(C)=O)CC3OC1CC(N(C)C)C(O)C(C)O1 (centres undefined)	-	7.3µM	-	?	-	?
Cc1ccc(C)c(CN2CCC(CNC(=O)Nc3ccc(Cl)cc3)CC2)c1	-88	?	-	-	-	?
CC1(C(=O)Nc2cccc3cccnc23)CCN1Cc1csc2ccccc12 (centres undefined)	.	-	.	.	.	?
Cc1ccccc1NCc1ccccc1O	-	-	-	-	-	-
